Bioassay records as filed in PubChem.
An excerpt weighted towards active compounds, which were near 12% of everything screened.
BAZ2B inh – inhibitors of human BAZ2B bromodomain; Q9UIF8; AlphaScreen BAZ2B-H3K14Ac peptide displacement; Potency, µM (highest dose often 114 µM), without a hit: top-dose activity change, negative = inhibition, usual class: inhibitors; 360,000 compounds, 4.4% hits; further: on the % scale 0 is the no-effect control and ±100 the full control effect; nearly all actives have a fitted effect of over 60% in size
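Complex of BAZ2B and biotin-H3K14Ac (50 nM apiece) forms over 30 min at RT, then faces library compounds up to 110 uM for another 30 min; AlphaScreen beads added, 20 min dark incubation, luminescence read.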
JMJD2A Tudor inh – inhibitors of human JMJD2A Tudor domain | O75164 | AID 504339 | AlphaScreen JMJD2A-Tudor / H3K4me3 peptide binding | Potency, µM (series often up to 114 µM), for inactives: at the highest dose activity change, negative = inhibition, hits mostly inhibitors | 390,000 compounds, 4.4% hits; further: on the % scale 0 is the no-effect control and ±100 the full control effect; nearly all actives have a fitted effect of over 50% in size
G9a block – G9a (human) methyltransferase inhibition. 350,000 compounds, 8.8% hits. G9a H3K9 monomethylation, AlphaScreen, 2 h. Potency, µM (highest dose often 102 µM), for the others: at the top dose activity, negative = inhibition, usual class: inhibitors. Q96KQ7; further: on the % scale 0 is the no-effect control and ±100 the full control effect; nearly all actives have a fitted effect of over 75% in size
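G9a (20 nM) was preincubated 15 min with compound, then reacted 2 h at room temperature with 500 nM biotin-H3K9 peptide and 20 µM SAM. Monomethyl-H3K9 detected by AlphaScreen using anti-H3K9me1 antibody.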
HP1b binding inh – HP1-beta chromodomain-methylated histone interaction inhibition | AlphaScreen HP1-beta / biotin-H3K9me3 peptide binding | Potency, µM (highest dose often 114 µM), without a hit: top-dose activity change, negative = inhibition, usual class: inhibitors | 390,000 compounds, 0.56% hits | AID 540317; further: nearly all actives have a fitted effect of over 70% in size
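Compound inhibition of the preformed complex between 50 nM HP1-beta and 50 nM biotinylated H3K9me3 peptide was read by AlphaScreen. Buffer was PBS pH 7.4 with 0.01% Tween-20. Incubations ran 30 min at room temperature, with 10 ug/mL donor/acceptor beads.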
Sfp PPTase inh – inhibitors of Bacillus subtilis Sfp phosphopantetheinyl transferase | 310,000 compounds, 3.5% hits | Q9F4F7 | Biochemical Sfp PPTase activity, qHTS | Potency, µM, for the others: largest response in the series, negative = inhibition, usual class: inhibitors;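 further: the enzyme is Sfp with the accession as filed and its product quenches rhodamine fluorescence; 0% = enzyme reaction without inhibitor and -100% = no enzyme wells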
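With Hepes-Na pH 7.6 buffer containing 10 mM MgCl2, Sfp (15 nM) modified BHQ-2-YbbR (12.5 uM) using rhodamine-CoA (5 uM). Two reads 30 minutes apart at 525/598 nm yielded each well's rate.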
L3MBTL1 inh – blocks human L3MBTL1 | Q9Y468 | AlphaScreen L3MBTL1–H3K9me1 peptide binding | Potency, µM (series often up to 57.1 µM), for inactives: at the highest dose activity, negative = inhibition, actives largely listed as inhibitors | 230,000 compounds, 0.66% hits | AID 485360; further: on the % scale 0 is the no-effect control and ±100 the full control effect; nearly all actives have a fitted effect of over 60% in size
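Read-out is AlphaScreen signal from streptavidin donor and nickel chelate acceptor beads (10 ug/mL final each) bridging L3MBTL1 (50 nM) and biotinylated K9-monomethylated H3(1-15) peptide (75 nM), after 30 min compound exposure at room temperature.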
An asterisk follows results filed as active; ? = inconclusive; . = no result shown; ! = repeats disagree; [ ] = dose if it differs, or a comment. The call rests on the fitted dose curve; in most records, active means well fitted curve in the direction sought with a large enough effect; inconclusive means small, poorly fitted or top-dose-only effect, or another doubt; inactive means no such curve, though single readings can be large; an effect the other way counts as inactive or inconclusive. Potency means the concentration at half of the fitted maximal effect.

SMILES	BAZ2B inh	JMJD2A Tudor inh	G9a block	HP1b binding inh	Sfp PPTase inh	L3MBTL1 inh
CN1CCN(C(CNC(=O)c2cccc(F)c2)c2ccc3c(c2)OCO3)CC1 (stereo not drawn)	2%	5%	-2%[59 µM]	36%[57 µM]	.	.
O=[N+]([O-])c1cccc(C=NNc2ccccc2)c1	.	40µM*	.	?	.	.
CCCNC(=O)C1(CC2CC(c3ccccc3)=NO2)CCN(C(=O)c2cc(OCC)c(OCC)c(OCC)c2)CC1 (stereo not drawn)	.	-12%	.	25%	.	.
CCOC(=O)C1CCN(Cc2cccc(Oc3ccccc3)c2)CC1	56µM*	22µM*	7.1µM*	-19%	-24%	1%
Cc1ccc(NC2=C(NCCO)C(=O)c3ccccc3C2=O)cc1	14µM*	50µM*	11µM*	?	-7%	?
CCOC(=O)N/N=C1/C[C@@H](O)[C@@H](O)[C@@H]2[C@@H]3C(=O)N(Cc4ccc5c(c4)OCO5)C(=O)[C@H]3CC[C@@H]12	.	.	.	.	4%	.
S=c1[nH]nc(-c2ccc3ccccc3n2)o1	6%	-33%	8.9µM*	69%	1%	.
CCN1CCN(C(=O)c2ccc3c(c2)N(Cc2ccc(C)cc2)CCS3)CC1	-28%[57.1 µM]	-36%	79µM*	-6%[57 µM]	6%	.
COc1ccccc1NS(=O)(=O)c1cc(NC(=O)c2ccncc2)ccc1N1CCOCC1	6%	-32%	?	?	79µM*	7%
O=C(NO)c1cc(OCC(F)(F)F)ccc1OCC(F)(F)F	-34%	-28%[57.1 µM]	79µM*	10%	-2%	-9%
S=c1[nH]ncc2ccccc12	7%	50µM*	45µM*	25%	-18%	-5%
CCC(=O)Nc1ccc2c(c1)nc1n2CCN(CCOC)C1	-14%	1%	32µM*	63%	10%	.
COc1ccc(-c2ccc(N(C)C)cc2)cc1C1C2C=CCCC2(C)C(=O)N1Cc1ccccc1 (stereo not drawn)	.	8.9µM*	.	?	?	.
O=C(NN1C(=O)/C(=C/c2ccc(O)c(O)c2)SC1=S)c1ccccc1	5.6µM*	13µM*	6.3µM*	?	-26%	?
COc1cccc(CN(C(=O)COc2ccc(C)cc2)C2CCS(=O)(=O)C2)c1 (stereo not drawn)	-24%	-11%	3%	59%	14%	.
CCOc1cc(C(=O)Nc2ccc(C(=O)NCCN(CC)CC)cc2)ccc1OCC(=O)N1CCOCC1	8%	8%	50µM*	40%	.	3%
CC(C)CNCC(=O)N1c2ccccc2Sc2ccccc21	?	11µM*	35µM*	?	-22%	8%
Cc1cc(CNC(=O)c2ccc3c(c2)OCO3)c2ccccc2n1	-33%	-5%	35µM*	43%	1%	5%[11.4 µM]
CSc1ccccc1C(=O)NCCOc1cccc(C)c1	-15%	-3%	45µM*	71%	13%	6%
COc1cccc(CN(Cc2cccnc2)S(=O)(=O)c2ccc(-n3cnnn3)c(C)c2)c1	79µM*	89µM*	?	12%	-12%	-5%
Cc1cc(C)n(-c2n[nH]c(=O)c3ccccc23)n1	0%	1%	-2%	56%	4%	5%
COc1ccccc1NC(=O)c1c(NCc2ccc(OC)c(OC)c2OC)sc2c1CCCC2	-26%	?	?	11%	.	.
Cc1ccc(S(=O)(=O)N/N=C2\C(=O)C3(C)CCC2C3(C)C)cc1 (stereo not drawn)	?	-8%	14µM*	52%	19%	1%
COc1ccc2ccccc2c1CNCc1ccc(C)cc1	?	22µM*	50µM*	?	-22%	-8%
O=c1c(-c2ccccc2)c(O)c2cccc3c2n1CCC3	-38%	15%	40µM*	53%	15%	8%
SMILES	BAZ2B inh	JMJD2A Tudor inh	G9a block	HP1b binding inh	Sfp PPTase inh	L3MBTL1 inh
O=S(=O)(c1ccc2c(c1)OCCO2)N1CCN(S(=O)(=O)c2cccs2)CC1	.	-14%	.	.	.	.
C/C(=C(/CCO)SS/C(CCO)=C(\C)N(C=O)Cc1cnc(C)nc1N)N(C=O)Cc1cnc(C)nc1N	.	.	-27%[12.7 µM]	.	-4%	.
CCN(CC)c1ccc(NS(=O)(=O)c2ccc3c(c2)oc(=O)n3C)c(C)c1	-16%	?	40µM*	?	?	-29%
Nc1ncnc2c1nc(Br)n2[C@H]1O[C@H]2COP(=O)(O)O[C@H]2[C@@H]1O	.	.	.	.	14%	.
CC[C@H](C)[C@H]1CNC(=O)C(=O)N1CC1CCN(CC2CCC(C)CC2)CC1 (stereo partly drawn)	.	-26%	.	12%	.	.
CCCn1c(SCC(=O)c2cc(OC)ccc2OC)nnc1C(C)C	14%	79µM*	50µM*	27%	-27%	1%
CN(C)c1ccc(C(CNS(=O)(=O)c2ccc(Cl)cc2)N2CCCC2)cc1 (stereo not drawn)	32µM*	50µM*	?	?	.	.
COC(=O)c1ccccc1NC(=O)CCCn1c(C)c2cnn(-c3ccccc3)c(=O)c2c1C	-6%	-9%	-1%[59 µM]	33%	.	.
CCCCCNCC(=O)Nc1cccc(C(=O)Nc2cccc(C(F)(F)F)c2)c1	?	5µM*	.	?	32µM*	10%
CCN1CCN(c2cc(=O)n(-c3cc(Cl)ccc3C)c(=O)[nH]2)CC1	-24%	-6%	50µM*	17%	-14%	1%
Cc1ccc(C)c(CN2C(=O)c3ccccc3S(=O)(=O)c3ccc(C(=O)N4CCCC4)cc32)c1	-22%	-13%	1%[59 µM]	28%	.	.
COc1cccc(CNC(=O)C2CCN(C(=O)c3sccc3-n3cccc3)CC2)c1	?	-14%	-32%[59 µM]	17%	.	.
c1ccc(CN2CCC3(CCc4ccccc43)CC2)cc1	.	.	4%[59 µM]	.	29%	.
COc1ccc(NC(=O)c2nc(S(=O)(=O)Cc3ccc(C)cc3)ncc2Cl)cc1	2%	-15%	?	34%	.	.
COCCCNC(=O)C(C#N)c1nc2ccccc2nc1N1CCCC1 (stereo not drawn)	?	-6%	40µM*	34%	-24%	-10%
CN(C)c1ccc(C(CNS(=O)(=O)c2ccc(F)cc2)N2CCc3ccccc32)cc1 (stereo not drawn)	10µM*	20µM*	14µM*	?	.	.
C#C[C@]1(O)CC[C@@H]2[C@H]3CCc4cc(OC)ccc4[C@@H]3CC[C@@]21C	.	.	23%[21.5 µM]	.	12%	.
